These results are taken from ChEMBL document CHEMBL3988442, “University of Dundee, Small-Polar-MMV Screening Library” (2021).

For some of these results: Potency and affinity values are given separately.

Set-up in all cases: scale not given: direction of the effect not stated beside the values
The target of test [1] is Protein translocase subunit SecA (Escherichia coli (strain K12)) (UniProt P10408). As to the kind of experiment: Assay to Identify E. coli SecA ATPase Inhibitors. It is filed as functional. To be noted: 30 µM.
For test [2], the target named is T1, Ubiquitin-activating enzyme e1, putative (Leishmania donovani (strain BPK282A1)) (UniProt E9BSI1).
T1 sequence (whole entry): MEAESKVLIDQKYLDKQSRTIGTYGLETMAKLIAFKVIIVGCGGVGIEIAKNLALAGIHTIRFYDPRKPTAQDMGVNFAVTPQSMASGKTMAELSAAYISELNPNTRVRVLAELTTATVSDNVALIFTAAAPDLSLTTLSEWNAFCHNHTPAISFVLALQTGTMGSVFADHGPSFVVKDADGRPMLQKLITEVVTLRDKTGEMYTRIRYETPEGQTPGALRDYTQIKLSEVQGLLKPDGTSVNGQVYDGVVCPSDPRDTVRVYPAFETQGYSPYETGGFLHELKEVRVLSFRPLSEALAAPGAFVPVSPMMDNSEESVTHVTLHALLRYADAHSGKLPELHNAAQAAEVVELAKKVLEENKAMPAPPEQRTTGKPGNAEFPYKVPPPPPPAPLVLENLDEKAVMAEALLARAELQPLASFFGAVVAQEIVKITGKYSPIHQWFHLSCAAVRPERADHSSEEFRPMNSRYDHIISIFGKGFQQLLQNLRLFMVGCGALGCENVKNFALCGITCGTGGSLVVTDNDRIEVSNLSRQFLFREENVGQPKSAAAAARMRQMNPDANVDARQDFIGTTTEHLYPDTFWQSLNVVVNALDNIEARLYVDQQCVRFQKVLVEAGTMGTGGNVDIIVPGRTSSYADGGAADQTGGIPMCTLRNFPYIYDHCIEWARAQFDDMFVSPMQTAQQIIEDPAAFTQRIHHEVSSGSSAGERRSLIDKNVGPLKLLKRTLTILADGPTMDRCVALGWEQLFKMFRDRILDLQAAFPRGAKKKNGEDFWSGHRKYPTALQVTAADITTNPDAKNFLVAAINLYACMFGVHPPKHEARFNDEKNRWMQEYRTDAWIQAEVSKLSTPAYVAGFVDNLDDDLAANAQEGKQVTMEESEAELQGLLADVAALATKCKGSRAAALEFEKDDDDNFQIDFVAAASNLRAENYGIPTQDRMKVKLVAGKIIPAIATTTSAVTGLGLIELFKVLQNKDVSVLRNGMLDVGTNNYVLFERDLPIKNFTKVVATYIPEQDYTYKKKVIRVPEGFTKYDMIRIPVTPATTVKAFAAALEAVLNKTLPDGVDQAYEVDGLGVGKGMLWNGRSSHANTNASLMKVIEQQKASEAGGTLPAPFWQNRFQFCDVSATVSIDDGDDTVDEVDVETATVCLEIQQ
As to the kind of experiment: Leishmania donovani Ubiquitin Activating Enzyme (LdE1). To be noted: 30 µM. It is filed as functional.

The target in test [3] is AMP-activated protein kinase, AMPK (Homo sapiens) (UniProt P54646+O43741+P54619+Q9UGJ0+Q9Y478+Q13131+Q9UGI9). As to the kind of experiment: AMP-dependent Kinase enzyme assay. An in vitro enzyme assay that detects ADP turnover that is directly proportional to AMPK activity. This uses naive AMPK that is activated during the assay with MK-8722. It is filed as functional. The following applies: 30 µM.

Test [4] deals with Sialic acid-binding Ig-like lectin 9 (Homo sapiens) (UniProt Q9Y336). As to the kind of experiment: Hs-Siglec9 ALPHAscreen SOP 20170721. To be noted: 10 µM.
For the next test, the system named is Trypanosoma cruzi. As to the kind of experiment: Trypanosoma cruzi phosphomannomutase and mannose-1-phosphate guanylyltransferase assay. The test is classed as functional. The following applies: 10 µM.
The target of test [5] is T2, Arginase-2, mitochondrial (Homo sapiens) (UniProt P78540).
T2 sequence (whole entry): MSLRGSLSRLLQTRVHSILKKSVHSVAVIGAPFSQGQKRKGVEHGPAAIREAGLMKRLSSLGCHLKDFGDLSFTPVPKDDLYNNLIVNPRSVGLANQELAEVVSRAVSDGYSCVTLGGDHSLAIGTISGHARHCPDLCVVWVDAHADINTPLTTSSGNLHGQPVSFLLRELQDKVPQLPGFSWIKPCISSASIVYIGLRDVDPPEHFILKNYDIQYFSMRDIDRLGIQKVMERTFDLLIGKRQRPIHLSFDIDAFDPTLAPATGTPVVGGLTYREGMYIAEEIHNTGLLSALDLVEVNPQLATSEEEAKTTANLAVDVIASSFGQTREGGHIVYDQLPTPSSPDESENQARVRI
As to the kind of experiment: in vitro enzyme assay to detect the production of urea directly proportional to the activity of Arginase II. Further: in the data most compounds retested in dose-response had high values. It is filed as functional. The following applies: 33.3 µM.

Test [6] concerns the target T3, Proteasome subunit beta (Trypanosoma cruzi) (UniProt O96673).
T3 sequence (whole entry): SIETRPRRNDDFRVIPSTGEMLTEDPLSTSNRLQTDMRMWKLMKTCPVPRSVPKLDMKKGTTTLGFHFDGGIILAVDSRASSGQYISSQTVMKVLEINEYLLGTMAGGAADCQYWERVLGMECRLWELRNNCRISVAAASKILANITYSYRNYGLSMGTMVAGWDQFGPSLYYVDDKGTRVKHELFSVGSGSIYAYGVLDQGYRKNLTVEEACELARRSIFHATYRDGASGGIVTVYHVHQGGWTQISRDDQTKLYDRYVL
As to the kind of experiment: Trypanosoma cruzi proteasome chymotrypsin-like activity (TcProtChymo) assay. Further: in the data most compounds retested in dose-response had high values. The test is classed as functional. The following applies: 9.37 µM.

Another test is filed under the species Homo sapiens. As to the kind of experiment: To identify inhibition of the IFN signalling (Jak-Stat) pathway via expression of an eGFP reporter gene under the control of an IFN-stimulated response element (ISRE) containing MxA promoter. The following applies: 30 µM. The test is classed as functional. Background: Reporter assays use an easily measured gene product as a stand-in for the process of interest.

The target of test [7] is T4, Tyrosyl-tRNA synthetase, putative (Trypanosoma cruzi (strain CL Brener)) (UniProt Q4DSP6).
T4 sequence (whole entry): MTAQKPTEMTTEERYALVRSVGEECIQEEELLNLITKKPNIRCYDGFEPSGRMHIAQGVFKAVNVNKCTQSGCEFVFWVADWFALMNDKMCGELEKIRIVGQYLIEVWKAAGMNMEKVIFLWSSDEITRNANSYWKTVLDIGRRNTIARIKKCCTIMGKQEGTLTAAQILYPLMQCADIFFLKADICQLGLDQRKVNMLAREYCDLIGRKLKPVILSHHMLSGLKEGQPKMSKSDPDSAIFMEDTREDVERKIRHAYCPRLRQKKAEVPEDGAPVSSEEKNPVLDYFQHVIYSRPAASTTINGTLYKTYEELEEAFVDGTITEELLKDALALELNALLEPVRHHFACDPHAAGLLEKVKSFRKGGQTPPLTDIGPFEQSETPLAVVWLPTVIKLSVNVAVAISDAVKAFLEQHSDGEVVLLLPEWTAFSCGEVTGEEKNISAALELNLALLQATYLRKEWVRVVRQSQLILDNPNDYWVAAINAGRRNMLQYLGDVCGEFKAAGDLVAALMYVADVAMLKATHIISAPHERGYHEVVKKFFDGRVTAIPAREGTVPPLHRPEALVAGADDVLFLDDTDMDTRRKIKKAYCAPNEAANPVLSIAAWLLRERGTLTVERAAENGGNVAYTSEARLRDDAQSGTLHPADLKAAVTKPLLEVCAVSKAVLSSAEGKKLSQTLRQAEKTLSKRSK
As to the kind of experiment: Trypanosoma cruzi tyrosyl tRNA synthetase (TcYRS) _High Tyrosine SOP. Further: in the data most compounds retested in dose-response had high values. The test is classed as functional. To be noted: 30 µM.

Test [8] deals with T4, Tyrosyl-tRNA synthetase, putative (Trypanosoma cruzi (strain CL Brener)). As to the kind of experiment: Trypanosoma cruzi tyrosyl tRNA synthetase (TcYRS) SOP. It is filed as functional. The following applies: 30 µM.
For test [9], the target named is Chromo domain-containing protein 1 (Saccharomyces cerevisiae (strain ATCC 204508 / S288c) (Baker's yeast)) (UniProt P32657). As to the kind of experiment: ScCHD-1 Enzyme Inhibition Assay. Further: in the data most compounds retested in dose-response had high values. The test is classed as functional. The following applies: 30 µM.
Chain of Chromo domain-containing protein 1 (Saccharomyces cerevisiae (strain ATCC 204508 / S288c) (Baker's yeast)) (P32657 whole entry, the tested form may be a part): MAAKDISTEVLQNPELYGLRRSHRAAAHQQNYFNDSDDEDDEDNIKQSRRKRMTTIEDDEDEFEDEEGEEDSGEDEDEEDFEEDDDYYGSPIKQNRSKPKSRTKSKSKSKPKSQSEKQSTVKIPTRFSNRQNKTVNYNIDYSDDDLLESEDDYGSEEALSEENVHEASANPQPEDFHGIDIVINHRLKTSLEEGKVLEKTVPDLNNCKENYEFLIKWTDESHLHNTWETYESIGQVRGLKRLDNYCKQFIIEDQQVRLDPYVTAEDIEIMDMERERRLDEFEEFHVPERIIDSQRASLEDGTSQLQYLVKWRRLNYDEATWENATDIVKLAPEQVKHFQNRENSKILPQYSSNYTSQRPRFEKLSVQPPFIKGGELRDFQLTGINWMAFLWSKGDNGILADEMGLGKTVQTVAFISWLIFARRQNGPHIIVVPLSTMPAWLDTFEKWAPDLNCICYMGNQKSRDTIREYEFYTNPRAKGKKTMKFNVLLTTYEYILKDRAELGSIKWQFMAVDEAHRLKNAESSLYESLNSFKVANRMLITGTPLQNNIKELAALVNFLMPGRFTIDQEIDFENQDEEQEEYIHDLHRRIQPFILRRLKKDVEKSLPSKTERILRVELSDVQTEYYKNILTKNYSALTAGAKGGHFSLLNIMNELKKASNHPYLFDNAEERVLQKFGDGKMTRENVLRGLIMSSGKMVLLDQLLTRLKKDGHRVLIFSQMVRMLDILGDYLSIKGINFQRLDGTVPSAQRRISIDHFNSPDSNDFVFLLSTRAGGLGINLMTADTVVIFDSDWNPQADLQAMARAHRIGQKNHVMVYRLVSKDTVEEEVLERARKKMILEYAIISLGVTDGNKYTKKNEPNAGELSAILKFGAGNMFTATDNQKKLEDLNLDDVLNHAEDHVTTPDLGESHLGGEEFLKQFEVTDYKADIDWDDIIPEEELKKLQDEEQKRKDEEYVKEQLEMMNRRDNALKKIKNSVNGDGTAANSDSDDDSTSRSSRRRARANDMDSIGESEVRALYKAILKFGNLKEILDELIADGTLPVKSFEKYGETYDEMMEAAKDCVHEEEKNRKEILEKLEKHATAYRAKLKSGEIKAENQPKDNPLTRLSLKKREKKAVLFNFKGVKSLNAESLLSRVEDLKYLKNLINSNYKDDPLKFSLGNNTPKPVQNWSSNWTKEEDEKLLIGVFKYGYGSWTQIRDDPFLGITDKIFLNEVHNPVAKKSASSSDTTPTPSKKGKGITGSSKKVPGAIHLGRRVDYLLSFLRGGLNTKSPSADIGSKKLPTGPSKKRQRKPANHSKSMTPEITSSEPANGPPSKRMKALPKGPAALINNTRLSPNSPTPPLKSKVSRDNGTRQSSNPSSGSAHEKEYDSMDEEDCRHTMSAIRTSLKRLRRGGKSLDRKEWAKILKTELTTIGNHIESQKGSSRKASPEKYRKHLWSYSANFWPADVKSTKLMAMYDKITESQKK

Chain of Protein translocase subunit SecA (Escherichia coli (strain K12)) (P10408 whole entry): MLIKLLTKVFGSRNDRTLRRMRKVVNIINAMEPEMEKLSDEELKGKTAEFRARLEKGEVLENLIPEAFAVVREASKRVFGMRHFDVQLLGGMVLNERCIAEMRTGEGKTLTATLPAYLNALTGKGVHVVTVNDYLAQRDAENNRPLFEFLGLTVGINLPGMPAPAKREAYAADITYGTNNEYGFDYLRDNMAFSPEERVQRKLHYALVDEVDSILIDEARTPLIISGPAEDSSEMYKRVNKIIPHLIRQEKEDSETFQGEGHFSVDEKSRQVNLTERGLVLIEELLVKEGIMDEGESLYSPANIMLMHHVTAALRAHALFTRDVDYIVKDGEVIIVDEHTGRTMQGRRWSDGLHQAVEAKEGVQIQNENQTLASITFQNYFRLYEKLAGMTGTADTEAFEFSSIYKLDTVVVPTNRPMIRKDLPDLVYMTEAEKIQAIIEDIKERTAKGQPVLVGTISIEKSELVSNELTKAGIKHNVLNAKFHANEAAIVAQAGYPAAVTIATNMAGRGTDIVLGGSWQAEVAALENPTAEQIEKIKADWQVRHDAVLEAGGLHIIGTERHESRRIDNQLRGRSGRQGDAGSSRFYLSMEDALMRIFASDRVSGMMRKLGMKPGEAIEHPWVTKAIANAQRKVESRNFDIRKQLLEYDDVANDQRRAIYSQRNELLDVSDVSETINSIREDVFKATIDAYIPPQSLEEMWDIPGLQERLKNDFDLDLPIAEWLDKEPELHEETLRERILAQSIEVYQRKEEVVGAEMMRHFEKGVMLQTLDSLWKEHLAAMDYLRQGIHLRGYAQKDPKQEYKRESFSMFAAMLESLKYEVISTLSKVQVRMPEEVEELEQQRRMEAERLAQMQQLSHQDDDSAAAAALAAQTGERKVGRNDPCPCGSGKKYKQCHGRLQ
Chain of Sialic acid-binding Ig-like lectin 9 (Homo sapiens) (Q9Y336 whole entry): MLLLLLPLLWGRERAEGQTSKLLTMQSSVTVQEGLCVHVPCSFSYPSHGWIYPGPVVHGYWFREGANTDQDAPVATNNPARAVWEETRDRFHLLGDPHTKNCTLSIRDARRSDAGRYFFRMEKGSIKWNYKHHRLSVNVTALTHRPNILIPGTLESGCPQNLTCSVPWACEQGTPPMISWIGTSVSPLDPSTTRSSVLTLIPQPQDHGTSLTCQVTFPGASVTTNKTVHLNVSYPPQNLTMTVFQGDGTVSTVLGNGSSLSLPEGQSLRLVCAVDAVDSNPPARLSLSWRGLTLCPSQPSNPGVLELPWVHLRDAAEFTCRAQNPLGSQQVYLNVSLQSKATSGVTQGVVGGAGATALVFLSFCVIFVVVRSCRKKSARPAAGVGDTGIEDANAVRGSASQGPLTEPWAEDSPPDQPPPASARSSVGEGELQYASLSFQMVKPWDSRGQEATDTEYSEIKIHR

Regarding `CCCN(CCO)C(=O)C1CCC(=O)N(CCc2ccc(Cl)cc2)C1` (stereo unspecified), the Percent Effect is 0.568% in [1]; 6.94% in [2]; 1.97% in [3]; -2.89% in test [4]; 2.23% with Trypanosoma cruzi; 3.53% in [5]. The Percent Effect in test [6] is 8.77%; in the test listed under Homo sapiens it was -9.44%; in [7] it was 4.21%; in test [8], 7.69%; in test [9] it was -5.01%.
For the molecule `Cc1nc(-c2ccsc2)ccc1C(=O)O`, the Percent Effect in test [1] is -3.65%; in test [2], 4.17%; in [3] it was 0.691%; in [4], -1%; with Trypanosoma cruzi it was 0.68%; in test [5] it was 2.65%. Also, the Percent Effect was 21.9% in test [6]; -3.42% in the test filed under Homo sapiens; 5.26% in test [7]; 10.3% in [8]; -3.62% in [9].
For the molecule `Cc1cc2c(=O)n3c(nc2s1)CCN(Cc1cnn(C)c1C)CC3`, the Percent Effect is -4.39% in test [1]; 9.46% in [2]; 12.6% in test [3]; -0.402% in [4]; -4.74% with Trypanosoma cruzi; 2.09% in test [5]. Moreover, the Percent Effect in test [6] is 8.58%; in the test listed under Homo sapiens, 7.67%; in test [7] it was 5.38%; in [8], 9.09%; in test [9], -8.69%.
On to `COCCN1C[C@@H]2CN(Cc3cccc(F)c3)CCC[C@]2(C(=O)O)C1`, for which the Percent Effect in [1] is -4.38%; in [2] it was 0%; in test [3], 0.729%; in test [4] it was -3.33%; in the test with Trypanosoma cruzi it was -4.24%; in test [5], 1.94%. For the same molecule, the Percent Effect was 8.53% in test [6]; 3.04% in the test listed under Homo sapiens; -2.12% in test [7]; -1.28% in test [8]; -7.5% in test [9].
Regarding `COc1ccccc1OCc1cc(C(=O)N2CC(O)C2)n[nH]1`, the Percent Effect in test [1] is -4.46%; in test [2], 4.17%; in test [3] it was 141%; in test [4], -2.11%; in the test with Trypanosoma cruzi, -0.875%; in test [5], 3.09%. The Percent Effect is 6.49% in test [6]; 1.4% in the test listed under Homo sapiens; 4.21% in [7]; 10.3% in test [8]; -1.24% in test [9].
Consider `OC(CN1CCC(c2ccn[nH]2)CC1)c1cccc(F)c1` (stereo unspecified), for which the Percent Effect in test [1] is 1.18%; in [2], 12.7%; in test [3], 4.09%; in test [4] it was 4.6%; in the test on Trypanosoma cruzi, -3.49%; in test [5], 6.84%. Besides, the Percent Effect in [6] is 6.31%; in the test listed under Homo sapiens, 13.5%; in [7] it was 5.42%; in [8], 11.4%; in test [9], -4.54%.
Take `Cc1cnn(CCNCc2csc(-c3ccc(F)cc3)n2)c1`: the Percent Effect in test [1] was -3.56%; in test [2], -15.8%; in test [3] it was 4.58%; in test [4] it was 5.27%; in the test with Trypanosoma cruzi, 3.19%; in test [5] it was 0.383%. Further, the Percent Effect is 1% in test [6]; 1.14% in the test listed under Homo sapiens; 1.47% in test [7]; 0% in [8]; 5.05% in test [9].
Turning to `CCCc1cc(=O)n(CC(N)=O)c(-n2nc(C)cc2C)n1`, the Percent Effect in [1] is -1.73%; in test [2], 7.79%; in test [3] it was 7.17%; in test [4] it was -1.59%; in the test with Trypanosoma cruzi, 2.46%; in test [5], -4.52%. The Percent Effect is 10.1% in test [6]; 32% in the test listed under Homo sapiens; 3.17% in test [7]; 11.5% in test [8]; -9.6% in test [9].
Consider `c1ccc(Cc2noc(CNC3CCc4ncnn4C3)n2)cc1` (stereo unspecified), for which the Percent Effect is -2.79% in test [1]; 16.2% in test [2]; -4.03% in test [3]; 4.98% in test [4]; 3.81% in the test with Trypanosoma cruzi; -3.88% in [5]. The Percent Effect in [6] is 8.44%; in the test filed under Homo sapiens it was 1.98%; in test [7] it was 10.9%; in test [8] it was 25.6%; in test [9], -5.11%.
Turning to `O=C1CO[C@@H]2CN(CC3CCOCC3)C[C@H]2N1CC1CC1`, the Percent Effect is -3.37% in test [1]; 10.8% in test [2]; 5.33% in test [3]; -0.714% in [4]; -5.18% in the test on Trypanosoma cruzi; 5.41% in [5]. The Percent Effect in [6] was 20.1%; in the test listed under Homo sapiens, 10.6%; in [7] it was 5.41%; in [8] it was 17.9%; in test [9], 3.58%.
In the case of `CC(C)c1nnc2n1CCN(CC(=O)N1CCc3ccccc3C1)C2`, the Percent Effect in test [1] is -3.76%; in test [2], 2.63%; in [3], -2.4%; in test [4], 1.05%; in the test on Trypanosoma cruzi it was 6.01%; in test [5] it was -1.53%. The Percent Effect in test [6] was -0.167%; in the test listed under Homo sapiens, 5.07%; in [7] it was 7.35%; in test [8], 9.76%; in [9], -9.88%.
